# According to PubChem BioAssay (NCATS):
# Several values for one entry are separate records, joined by “and”; a condition that tells them apart may be missing. Equal values may be shown once. Results filed as inconclusive are left out. A number with no mark means an inactive call. The call rests on the fitted dose curve; in most records, active means well fitted curve in the direction sought with a large enough effect; inconclusive means small, poorly fitted or top-dose-only effect, or another doubt; inactive means no such curve, though single readings can be large or run the other way.
# Test: qHTS Assay for Identifying Gametocytocidal Compounds (AID 743244);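 further: actives lower the fluorescent signal which means gametocytes are killed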
# Settings: P. falciparum 3D7 stage III-V gametocytes, alamarBlue, 72 h; max response: active compounds read low
# Outline: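 Stage III-V P. falciparum 3D7 gametocytes, 20,000 per well, were exposed to compounds for 72 h at 37C, 5% CO2. AlamarBlue was then added for 24 h and viability was read as fluorescence at Ex 525/Em 598 nm.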
# On the % scale 0 is the no-effect control and ±100 the full control effect.
row,Structure (SMILES),max response
1,NS(=O)(=O)c1cc2c(cc1Cl)NC(C(Cl)Cl)NS2(=O)=O (configuration not stated),6.12%
2,CNNCc1ccc(C(=O)NC(C)C)cc1,-5.75%
3,NC(=O)c1cccnc1,0.464%
4,Nc1ccc(S(=O)(=O)Nc2ccccn2)cc1,3.9%
5,COCCCOc1cc(C[C@@H](C[C@H](N)[C@@H](O)C[C@H](C(=O)NCC(C)(C)C(N)=O)C(C)C)C(C)C)ccc1OC,13.7%
6,CC(C)(Sc1cc(C(C)(C)C)c(O)c(C(C)(C)C)c1)Sc1cc(C(C)(C)C)c(O)c(C(C)(C)C)c1,-1.03%
7,CCc1c2c(nc3ccc(OC(=O)N4CCC(N5CCCCC5)CC4)cc13)-c1cc3c(c(=O)n1C2)COC(=O)[C@]3(O)CC,2.43%
8,CCC(C)(C)c1ccc(CC(C)CN2C[C@@H](C)O[C@@H](C)C2)cc1 (some centres not stated),21.2%
9,CCCCCCNC(=O)n1cc(F)c(=O)[nH]c1=O,-3.88%
10,C[C@@H](CN1CC(=O)NC(=O)C1)N1CC(=O)NC(=O)C1,9.49%
11,CNS(=O)(=O)Cc1ccc2[nH]cc(CCN(C)C)c2c1,0.507%
12,CCn1cc(C(=O)O)c(=O)c2cc(F)c(N3CCNCC3)nc21,0.203%
13,Nc1nc(=S)c2[nH]cnc2[nH]1,3.77% and 7.36%
14,CCOC(=O)c1ccc(OC(=O)CCCCCN=C(N)N)cc1,-8.62%
15,Cn1c(=O)c2c(ncn2CC(O)CO)n(C)c1=O (configuration not stated),-1.9%
16,CC(C)(C)C(=O)OCOP(=O)(COCCn1cnc2c(N)ncnc21)OCOC(=O)C(C)(C)C,4.48%
17,COC(c1ccccc1)(c1ccccc1)[C@H](Oc1nc(C)cc(C)n1)C(=O)O,8.54%
18,Nc1nc(N)nc(-c2cc(Cl)ccc2Cl)n1,11.2%
19,CN1CCN(c2c(F)cc3c(=O)c(C(=O)O)cn4c3c2OCN4C)CC1,0.61%
20,Cc1oc(=O)oc1CN1CCN(c2cc3c(cc2F)c(=O)c(C(=O)O)c2n3C(C)S2)CC1 (configuration not stated),2.62%
21,CN(CCOc1ccc(CC2SC(=O)NC2=O)cc1)c1ccccn1 (configuration not stated),11.4%
22,CC(C)OC(=O)C(C(=O)OC(C)C)=C1SC=CS1,13.6%
